In the library only some 4.3% were active in any assay of this set; here they are far more common.
MITF TRPM1 inh – inhibitors of MITF-driven TRPM1 promoter in melanoma cells. SK-MEL-5 TRPM1 promoter luciferase, 24 h. inhibition, % at 12.5 µM. actives 0.83% (n = 330,000). AID 488899;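 active = mean inhibition across replicates of 60% or more, whatever share of single replicates reaches that level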
CHOP inh – blocks CHOP induction under ER stress; CHO-K1 CHOP-promoter luciferase, tunicamycin-induced, 15-18 h; inhibition, % at 10 µM; actives 3.8% (n = 220,000);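 active = compounds that reduced the stress-induced luciferase reporter signal by more than about 70% of percent inhibition, limit read from the data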;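 also: 0% = tunicamycin plus vehicle and 100% = wells without tunicamycin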
Peg3 promoter – Peg3 promoter activity inhibition; inhibition, % at 20 µM; actives 1.7% (n = 360,000); AID 588405; HeLa PEG-Prom luciferase reporter, luminescence, overnight;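 active = inhibition of at least 50% at 20 µM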
CF NFkB block – inhibitors of cystic fibrosis induced NF-kB. KKLEB NF-kB-GFP reporter, PAF-induced, GFP fluorescence overnight. actives 0.86% (n = 360,000). inhibition, % at 5 µM;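 active = at least 50% inhibition at 5 µM, scaled per plate between neutral and stimulator controls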;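 also: PAF is a Pseudomonas aeruginosa culture filtrate used as stimulus; plate controls were PAF-stimulated DMSO wells for no effect and unstimulated DMSO wells for full effect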
KKLEB tox – reduces viability of KKLEB cystic fibrosis airway cells | actives 0.36% (n = 360,000) | KKLEB CF airway cells viability, ATPlite luminescence, overnight; active compounds read low; cells stimulated with P. aeruginosa culture filtrate | activity change (cytotoxicity), % at 5 µM | AID 602141;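 active = corrected activity change at or below -50% at 5 µM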
HIF-2a inh – blocks HIF-2a reporter activity | 786-0 RCC cells HIF-2a reporter, luciferase luminescence, overnight | inhibition, % at 18.8 µM | actives 0.72% (n = 360,000) | AID 624352;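 active = inhibition of the luminescence signal of 40% or more relative to plate controls, in a single-dose primary screen at 18.75 µM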
Mdm2-MdmX confirm – Mdm2/MdmX (human) interaction inhibition, confirmed; inhibition, % at 8 µM; actives 99% (n = 740); SaOS-2 split-luciferase Mdm2/MdmX complementation, luminescence; shares compounds with HIF-2a inh;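 active = mean inhibition of the luminescence signal across two replicates at or above 26 percent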
Target sequence (O15151 whole entry, looked up): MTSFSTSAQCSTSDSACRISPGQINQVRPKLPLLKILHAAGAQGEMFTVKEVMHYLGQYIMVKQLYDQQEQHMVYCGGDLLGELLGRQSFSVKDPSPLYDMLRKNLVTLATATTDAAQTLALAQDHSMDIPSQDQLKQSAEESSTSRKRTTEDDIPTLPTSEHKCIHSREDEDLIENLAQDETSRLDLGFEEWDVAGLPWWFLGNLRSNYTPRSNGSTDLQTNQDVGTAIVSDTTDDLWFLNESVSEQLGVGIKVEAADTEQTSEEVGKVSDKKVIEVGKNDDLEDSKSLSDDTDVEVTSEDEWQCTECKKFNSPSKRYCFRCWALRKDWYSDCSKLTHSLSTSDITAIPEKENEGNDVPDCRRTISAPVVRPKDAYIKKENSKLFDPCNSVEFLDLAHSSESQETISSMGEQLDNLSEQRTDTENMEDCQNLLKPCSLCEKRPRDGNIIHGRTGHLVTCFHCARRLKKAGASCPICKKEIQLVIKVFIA
Target sequence (Q00987 whole entry, looked up): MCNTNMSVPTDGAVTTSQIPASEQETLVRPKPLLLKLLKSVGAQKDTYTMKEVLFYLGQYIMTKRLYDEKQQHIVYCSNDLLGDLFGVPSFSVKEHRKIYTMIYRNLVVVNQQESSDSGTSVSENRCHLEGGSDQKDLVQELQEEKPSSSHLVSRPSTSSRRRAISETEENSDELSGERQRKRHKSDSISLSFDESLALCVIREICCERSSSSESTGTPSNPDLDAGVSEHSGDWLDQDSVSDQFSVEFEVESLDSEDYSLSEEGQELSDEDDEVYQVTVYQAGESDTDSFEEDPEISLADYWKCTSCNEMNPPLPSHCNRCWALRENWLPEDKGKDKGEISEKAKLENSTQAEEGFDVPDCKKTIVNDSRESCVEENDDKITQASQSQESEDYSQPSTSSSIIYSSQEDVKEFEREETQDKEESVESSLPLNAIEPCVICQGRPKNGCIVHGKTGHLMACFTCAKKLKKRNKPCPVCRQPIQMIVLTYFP
HIF-2a conf – HIF-2a inhibition, single concentration confirmation. AID 651580. inhibition, % at 18.8 µM. actives 56% (n = 1,800). shares compounds with HIF-2a inh. 786-0 RCC cells, HIF-2a luciferase reporter luminescence, overnight;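 active = mean inhibition across four replicates of at least 40 percent at the single tested concentration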
HIF-1a counter – HIF-1a inhibition counter-screen for HIF-2a hits; shares compounds with HIF-2a inh; MiaPaCa-2 HIF-1a luciferase reporter, desferoxamine, overnight; inhibition, % at 18.8 µM; actives 72% (n = 1,800);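 active = mean inhibition of the reporter signal across four replicates at the single tested dose of 50% or more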
Active calls of the source: *; x = not tested or not shown.

SMILES | MITF TRPM1 inh | CHOP inh | Peg3 promoter | CF NFkB block | KKLEB tox | HIF-2a inh | HIF-2a conf | HIF-1a counter | others
Cc1ccccc1S(=O)(=O)NC(=O)C1(C)CCN1C(=O)C1(c2ccccc2)CC1 (stereo not given) | x | x | 6 | 4 | -5 | 0 | x | x
COc1cc(N2C(=O)C=CC2=O)c(OC)cc1Cl | -4 | -3 | 106* | 22 | -2 | 41* | 80* | 0
COC(=O)N1C(=O)[C@](Cc2ccccc2)(c2ccccc2)N1C(=O)OC | 33 | x | 16 | 49 | -21 | -72 | x | x
CCN1CCN(c2ccc(S(=O)(=O)N3CCCCC3)cc2NC(=O)/C=C/c2ccc([N+](=O)[O-])cc2)CC1 | 47 | x | 76* | -26 | -20 | 87* | -17 | 101*
Cn1nnnc1Sc1ncnc2scc(-c3ccc([N+](=O)[O-])cc3)c12 | 98* | x | 102* | 71* | -63* | 92* | 97* | 100* | Mdm2-MdmX confirm=103*
COc1ccc(Br)cc1/C=C/C(=O)c1ccc(NC(C)=O)cc1 | 82* | -20 | 106* | 42 | 17 | 85* | 64* | 106*
Nc1nc(N)c2c(ccc3c2ccn3Cc2cccc([N+](=O)[O-])c2)n1 | x | x | 100* | 17 | -42 | 89* | 12 | 105*
COc1ccccc1C=CC(=O)C=Cc1ccccc1OC | 74* | x | 99* | -179 | -4 | 70* | 55* | 100*
Cc1ccc2nc(SCC(=O)c3ccc4c(c3)OCO4)[nH]c2c1 | 4 | 38 | -89 | 2 | 2 | -52 | x | x
CC1CCN(C(=O)c2ccc(NC3=C(Cl)C(=O)N(Cc4ccccc4)C3=O)cc2)CC1 | 0 | x | 40 | 12 | -4 | -2 | x | x
CC(C)(C)c1ccc(C(=O)NCCOc2ccccc2F)cc1 | 26 | x | 67* | 13 | -1 | 41* | 61* | 73*
COC(=O)C1CCN(C(=O)CN2C(=O)NC3(CCC(C)CC3)C2=O)CC1 (stereo not given) | 3 | x | 10 | -15 | -18 | 8 | x | x
CCCCNC(=O)C(NC(=O)c1ccc(-c2ccccc2)cc1)C(=O)c1ccccc1 (stereo not given) | x | x | x | x | x | -28 | x | x
CC(C)(C)c1ccc(C(=O)O[C@H]2[C@H](Cc3ccccc3)NS(=O)(=O)[C@H]3C[C@@H]4C=C[C@]23O4)cc1 | 16 | x | 21 | -3 | -8 | 30 | x | x
Cc1cc(Nc2ccc([N+](=O)[O-])cc2)c2ccccc2n1 | 43 | x | 11 | -81 | 9 | 18 | x | x | Mdm2-MdmX confirm=103*
Cc1ccc(NC(=O)c2ccc(Cl)c(N3C(=O)C=CC3=O)c2)cc1 | 38 | 43 | 101* | 28 | -1 | 49* | 25 | -34
Cc1nc(SCC(=O)O)c(C#N)c2c1CCCC2 | 6 | -7 | 3 | -6 | 16 | 16 | x | x
CC1(C)C=Cc2c(ccc3c2OC[C@H](c2ccc(O)cc2O)C3)O1 | -46 | x | -269 | 1 | 10 | -205 | x | x
CCOc1ccc2nc(C)cc(Nc3cccc([N+](=O)[O-])c3)c2c1 | 84* | 44 | 92* | -26 | -23 | 63* | 26 | 101* | Mdm2-MdmX confirm=103*
Oc1cccc(Nc2nc(N3CCOCC3)nc(N3CCOCC3)n2)c1 | -7 | x | 7 | 38 | -27 | 49* | 24 | 76*
Cc1ccc(S(=O)(=O)NCc2ccccc2)cc1C(=O)NCC(=O)Nc1c(C)cccc1C | x | x | 6 | -20 | 5 | 11 | x | x
CCOC(=O)/C(=C(/C)N)C1CC(=O)NC1=O (stereo not given) | x | x | 6 | 12 | -4 | 11 | x | x
CC(=O)c1c(C)[nH]c(C(=O)Nc2ccc(C)cn2)c1C | 45 | 67 | 49 | -25 | 5 | 46* | 60* | 56*
Cc1ccc(NC(=O)C(=Cc2ccc(C(=O)O)cc2)C(=O)Nc2ccc(C)cc2C)c(C)c1 | 49 | -14 | 95* | 14 | -58* | 85* | 92* | 104* | Mdm2-MdmX confirm=102*
CC(=O)Nc1ccc(NC(=O)c2cc(-c3ccc(C)c(C)c3O)n[nH]2)cc1 | -43 | x | -89 | -2 | 16 | -80 | x | x
SMILES | MITF TRPM1 inh | CHOP inh | Peg3 promoter | CF NFkB block | KKLEB tox | HIF-2a inh | HIF-2a conf | HIF-1a counter | others
COCCCNC(=O)c1ccc2c(=O)n(Cc3ccc(Cl)cc3)c(=S)[nH]c2c1 | 4 | x | 9 | -2 | -2 | -5 | x | x
OCCCNc1c2ccccc2nc2ccccc12 | 83* | x | 104* | -126 | 6 | 6 | x | x | Mdm2-MdmX confirm=97*
CCOc1ccc(-c2noc(CCC(=O)O)n2)cc1 | 68* | 85* | -15 | -5 | -13 | 75* | 81* | 69*
Cn1cnc([N+](=O)[O-])c1S(=O)(=O)Nc1ccccc1 | 9 | x | -1 | 34 | -4 | -2 | x | x
O=C(O)CCSCC(=O)c1ccc2c(c1)OCCO2 | 14 | 39 | -24 | 20 | 2 | 57* | 64* | 45
Cc1ccc(S(=O)(=O)N2CCCCC2)cc1NC(=O)Cn1ncc(Cl)c(Cl)c1=O | 101* | x | 109* | 104* | -89* | 94* | 99* | 104* | Mdm2-MdmX confirm=103*
CCOc1ccc2nc(NC(=O)Nc3ccccc3)sc2c1 | -58 | -20 | -343 | 3 | 0 | -255 | x | x
COC(=O)c1c(NC(=O)c2nc3ccccc3s2)sc2c1CC(C)(C)NC2(C)C | 77* | 67 | 104* | 34 | -32 | 23 | x | x | Mdm2-MdmX confirm=93*
CCCS(=O)(=O)NC(=O)C1(C)CCCN(C(=O)c2cc(OC)ccc2Br)C1 (stereo not given) | x | x | -2 | 6 | 6 | 11 | x | x
C=CCOC(=O)CSCC(NC(=O)OC(C)(C)C)C(=O)OCC (stereo not given) | 9 | 19 | 2 | -17 | 11 | 58* | 45* | 24
N#CC1=C(c2ccccc2)/C(=C/c2ccccc2)OC1=O | 92* | 108* | 104* | 42 | -7 | 89* | 4 | 106*
O=C(Cc1cccc(F)c1)N1CCOCC1 | 5 | x | 5 | -22 | 10 | 25 | x | x
Cc1cc2oc(=O)cc(Cn3ncc(Cl)c(Cl)c3=O)c2cc1Cl | 83* | 105* | 106* | 88* | -69* | -38 | x | x | Mdm2-MdmX confirm=103*
NC(=O)c1ccccc1NC(=O)Nc1ccc(F)c(Cl)c1 | -2 | 11 | -2 | -3 | -2 | -34 | x | x
c1ccc(CNc2cccnc2)cc1 | x | x | -4 | 6 | 4 | -3 | x | x
